Experimental data as given in article PMC7862700, “An all-to-all approach to the identification of sequence-specific readers for epigenetic DNA modifications on cytosine”.

Legend:
Test in all cases: DAPPL (digital affinity profiling via proximity ligation, sequencing); 10 mM Tris-HCl pH 7.5, 50 mM NaCl, 1 mM DTT, 4% glycerol, room temperature, 30 min; GST-TFs on glutathione beads, 16-mer random dsDNA library, 0.1% formaldehyde crosslink after washing; high values mean tight binding
FEV = target: T1, FEV (Homo sapiens, UniProt Q99581 1-238); settings: protein: recombinant; tags: N-terminal GST; dsDNA, one strand shown
T1 sequence: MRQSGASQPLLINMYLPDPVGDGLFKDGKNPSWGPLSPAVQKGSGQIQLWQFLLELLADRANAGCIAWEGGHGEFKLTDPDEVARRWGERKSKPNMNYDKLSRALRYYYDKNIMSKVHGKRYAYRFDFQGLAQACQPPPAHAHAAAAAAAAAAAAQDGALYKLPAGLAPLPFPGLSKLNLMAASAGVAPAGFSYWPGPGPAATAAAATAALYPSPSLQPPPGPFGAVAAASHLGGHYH
Summary of the method: (§1)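 Human transcription factors fused to GST were expressed in yeast, captured on glutathione beads, given DNA barcodes and pooled with a GST-only negative control. Pools were incubated with 200 nmole of a 16-mer random double-stranded DNA library in Tris/NaCl/DTT/glycerol buffer at room temperature for 30 min. They were then washed, crosslinked with 0.1% formaldehyde, proximity-ligated (BsaI/T4 ligase, 1 h, 37 °C), PCR-amplified and sequenced on an Illumina NextSeq500. Binding signal is each 6-mer's read frequency for a factor divided by its frequency for the GST control.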

ETV5 = ETV5 (Homo sapiens, UniProt P41161 1-510); settings: protein: recombinant; tags: N-terminal GST; dsDNA, one strand shown
Chain of ETV5 (P41161 whole entry): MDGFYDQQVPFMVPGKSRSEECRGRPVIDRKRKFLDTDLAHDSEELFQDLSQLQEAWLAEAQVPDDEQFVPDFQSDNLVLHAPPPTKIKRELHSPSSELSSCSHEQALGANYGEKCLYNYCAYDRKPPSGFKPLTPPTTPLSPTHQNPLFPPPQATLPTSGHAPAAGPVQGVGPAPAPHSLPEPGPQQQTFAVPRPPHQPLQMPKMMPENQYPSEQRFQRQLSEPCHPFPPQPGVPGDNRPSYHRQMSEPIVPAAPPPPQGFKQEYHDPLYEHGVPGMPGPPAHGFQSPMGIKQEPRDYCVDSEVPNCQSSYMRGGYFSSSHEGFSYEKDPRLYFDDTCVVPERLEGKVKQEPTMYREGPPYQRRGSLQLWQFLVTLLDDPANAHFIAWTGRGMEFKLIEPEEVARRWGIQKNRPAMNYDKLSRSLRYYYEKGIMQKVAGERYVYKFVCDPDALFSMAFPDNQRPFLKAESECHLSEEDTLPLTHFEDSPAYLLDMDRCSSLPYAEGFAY
Summary of the method: as §1

HSF1 = HSF1 (Homo sapiens, UniProt Q00613 1-529); settings: protein: recombinant; tags: N-terminal GST; chain copies: 3; dsDNA, one strand shown
Chain of HSF1 (Q00613 whole entry): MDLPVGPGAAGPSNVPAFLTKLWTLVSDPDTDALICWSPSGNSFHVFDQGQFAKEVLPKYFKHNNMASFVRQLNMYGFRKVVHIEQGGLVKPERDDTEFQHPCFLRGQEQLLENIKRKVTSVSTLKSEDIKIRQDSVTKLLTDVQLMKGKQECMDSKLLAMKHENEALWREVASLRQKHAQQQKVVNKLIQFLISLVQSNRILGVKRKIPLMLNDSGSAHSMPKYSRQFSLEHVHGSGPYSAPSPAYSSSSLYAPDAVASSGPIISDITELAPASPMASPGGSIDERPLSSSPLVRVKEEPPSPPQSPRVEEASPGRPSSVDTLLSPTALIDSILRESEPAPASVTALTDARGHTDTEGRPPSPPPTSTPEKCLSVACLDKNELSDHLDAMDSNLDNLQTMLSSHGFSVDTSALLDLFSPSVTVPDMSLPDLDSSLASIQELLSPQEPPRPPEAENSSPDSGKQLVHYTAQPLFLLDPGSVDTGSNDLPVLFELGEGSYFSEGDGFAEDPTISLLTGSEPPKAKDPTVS
Summary of the method: as §1

SPIC = target: T2, SPIC (Homo sapiens, UniProt Q8N5J4 1-248); settings: protein: recombinant; tags: N-terminal GST; dsDNA, one strand shown
T2 sequence: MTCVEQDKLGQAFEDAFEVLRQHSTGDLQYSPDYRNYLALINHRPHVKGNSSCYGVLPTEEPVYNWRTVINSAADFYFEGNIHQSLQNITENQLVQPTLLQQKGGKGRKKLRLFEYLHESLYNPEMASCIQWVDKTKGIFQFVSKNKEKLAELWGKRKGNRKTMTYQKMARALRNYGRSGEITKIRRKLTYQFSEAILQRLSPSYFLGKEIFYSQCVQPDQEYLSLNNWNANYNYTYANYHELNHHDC
Summary of the method: as §1

ELF4 = ELF4 (Homo sapiens, UniProt Q99607 1-663); settings: protein: recombinant; tags: N-terminal GST; dsDNA, one strand shown
Chain of ELF4 (Q99607 whole entry): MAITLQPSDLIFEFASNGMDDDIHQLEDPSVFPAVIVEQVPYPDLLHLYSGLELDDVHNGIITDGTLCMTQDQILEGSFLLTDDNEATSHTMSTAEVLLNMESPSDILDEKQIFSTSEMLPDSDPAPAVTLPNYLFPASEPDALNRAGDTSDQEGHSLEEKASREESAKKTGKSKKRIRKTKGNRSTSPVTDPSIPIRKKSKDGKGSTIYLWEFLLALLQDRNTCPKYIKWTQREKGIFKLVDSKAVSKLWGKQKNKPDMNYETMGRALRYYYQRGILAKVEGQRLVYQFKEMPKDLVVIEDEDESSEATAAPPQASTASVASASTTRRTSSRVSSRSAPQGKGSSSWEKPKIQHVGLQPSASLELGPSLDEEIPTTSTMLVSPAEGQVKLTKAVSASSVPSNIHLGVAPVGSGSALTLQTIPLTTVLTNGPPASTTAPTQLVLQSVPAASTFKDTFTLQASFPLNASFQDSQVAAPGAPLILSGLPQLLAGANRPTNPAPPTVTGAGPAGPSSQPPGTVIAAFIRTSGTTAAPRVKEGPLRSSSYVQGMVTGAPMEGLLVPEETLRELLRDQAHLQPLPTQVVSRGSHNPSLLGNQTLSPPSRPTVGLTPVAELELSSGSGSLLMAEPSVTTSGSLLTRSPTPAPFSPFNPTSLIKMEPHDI
Summary of the method: as §1

ELK4 = target: T3, ELK4 (Homo sapiens, UniProt P28324-2 1-405); settings: protein: recombinant; tags: N-terminal GST; dsDNA, one strand shown
T3 sequence: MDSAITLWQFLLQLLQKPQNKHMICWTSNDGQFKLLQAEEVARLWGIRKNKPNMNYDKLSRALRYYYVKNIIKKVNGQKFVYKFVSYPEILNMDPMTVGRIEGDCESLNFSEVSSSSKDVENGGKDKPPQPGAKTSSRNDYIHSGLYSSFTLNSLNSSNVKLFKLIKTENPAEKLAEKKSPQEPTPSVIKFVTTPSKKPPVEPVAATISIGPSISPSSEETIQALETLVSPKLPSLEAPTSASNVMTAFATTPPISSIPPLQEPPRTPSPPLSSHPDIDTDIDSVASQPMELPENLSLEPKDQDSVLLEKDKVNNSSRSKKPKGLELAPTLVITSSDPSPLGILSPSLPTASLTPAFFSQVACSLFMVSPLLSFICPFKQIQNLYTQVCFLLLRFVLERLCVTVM
Summary of the method: as §1

ETV2 = target: T4, ETV2 (Homo sapiens, UniProt O00321 1-342); settings: protein: recombinant; tags: N-terminal GST; dsDNA, one strand shown
T4 sequence: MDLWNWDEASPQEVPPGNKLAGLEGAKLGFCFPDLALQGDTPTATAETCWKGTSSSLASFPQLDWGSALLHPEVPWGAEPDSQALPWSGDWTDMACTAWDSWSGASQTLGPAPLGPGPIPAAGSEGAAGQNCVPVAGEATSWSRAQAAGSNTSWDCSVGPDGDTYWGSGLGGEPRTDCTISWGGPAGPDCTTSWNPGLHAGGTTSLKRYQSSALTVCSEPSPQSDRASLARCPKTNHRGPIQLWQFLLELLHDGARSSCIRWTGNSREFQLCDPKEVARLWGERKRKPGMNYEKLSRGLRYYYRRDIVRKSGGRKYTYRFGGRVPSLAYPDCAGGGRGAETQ
Summary of the method: as §1

ELF3 = target: T5, ELF3 (Homo sapiens, UniProt P78545 1-371); settings: protein: recombinant; tags: N-terminal GST; dsDNA, one strand shown
T5 sequence: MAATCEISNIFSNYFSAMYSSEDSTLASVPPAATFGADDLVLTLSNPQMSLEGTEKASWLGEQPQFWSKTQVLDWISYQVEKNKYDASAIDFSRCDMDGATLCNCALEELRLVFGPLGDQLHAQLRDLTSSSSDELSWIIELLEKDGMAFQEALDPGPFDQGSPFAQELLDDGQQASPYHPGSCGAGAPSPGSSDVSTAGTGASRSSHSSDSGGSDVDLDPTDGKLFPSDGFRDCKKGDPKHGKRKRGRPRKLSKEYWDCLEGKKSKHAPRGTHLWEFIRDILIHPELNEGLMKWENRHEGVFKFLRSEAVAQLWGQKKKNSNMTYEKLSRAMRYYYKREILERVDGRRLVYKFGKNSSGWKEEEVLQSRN
Summary of the method: as §1

CRX = CRX (Homo sapiens, UniProt O43186 1-299); settings: protein: recombinant; tags: N-terminal GST; dsDNA, one strand shown
Chain of CRX (O43186 whole entry): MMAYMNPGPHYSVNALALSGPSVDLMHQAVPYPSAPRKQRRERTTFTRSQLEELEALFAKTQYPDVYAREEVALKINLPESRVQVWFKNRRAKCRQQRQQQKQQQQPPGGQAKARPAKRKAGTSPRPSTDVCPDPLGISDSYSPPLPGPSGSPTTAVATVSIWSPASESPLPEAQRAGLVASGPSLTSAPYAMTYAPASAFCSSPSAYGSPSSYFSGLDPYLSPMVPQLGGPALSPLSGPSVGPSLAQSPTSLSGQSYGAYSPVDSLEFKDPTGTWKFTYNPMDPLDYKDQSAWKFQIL
Summary of the method: as §1

ETV1 = ETV1 (Homo sapiens, UniProt P50549 1-477); settings: protein: recombinant; tags: N-terminal GST; dsDNA, one strand shown
Chain of ETV1 (P50549 whole entry): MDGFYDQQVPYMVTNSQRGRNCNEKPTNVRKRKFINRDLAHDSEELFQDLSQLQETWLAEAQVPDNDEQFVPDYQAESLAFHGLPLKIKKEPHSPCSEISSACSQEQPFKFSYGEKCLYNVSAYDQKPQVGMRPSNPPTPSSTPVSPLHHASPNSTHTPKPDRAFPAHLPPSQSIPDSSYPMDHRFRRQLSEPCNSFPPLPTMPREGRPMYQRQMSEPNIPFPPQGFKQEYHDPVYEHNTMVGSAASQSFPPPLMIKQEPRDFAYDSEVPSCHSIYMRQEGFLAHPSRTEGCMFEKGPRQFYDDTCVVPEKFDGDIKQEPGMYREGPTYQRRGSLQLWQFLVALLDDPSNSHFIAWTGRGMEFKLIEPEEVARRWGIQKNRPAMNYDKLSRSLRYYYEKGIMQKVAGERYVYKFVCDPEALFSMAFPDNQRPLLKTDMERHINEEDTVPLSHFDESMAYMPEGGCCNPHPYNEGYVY
Summary of the method: as §1

ERF = target: T6, ERF (Homo sapiens, UniProt P50548 1-548); settings: protein: recombinant; tags: N-terminal GST; dsDNA, one strand shown
T6 sequence: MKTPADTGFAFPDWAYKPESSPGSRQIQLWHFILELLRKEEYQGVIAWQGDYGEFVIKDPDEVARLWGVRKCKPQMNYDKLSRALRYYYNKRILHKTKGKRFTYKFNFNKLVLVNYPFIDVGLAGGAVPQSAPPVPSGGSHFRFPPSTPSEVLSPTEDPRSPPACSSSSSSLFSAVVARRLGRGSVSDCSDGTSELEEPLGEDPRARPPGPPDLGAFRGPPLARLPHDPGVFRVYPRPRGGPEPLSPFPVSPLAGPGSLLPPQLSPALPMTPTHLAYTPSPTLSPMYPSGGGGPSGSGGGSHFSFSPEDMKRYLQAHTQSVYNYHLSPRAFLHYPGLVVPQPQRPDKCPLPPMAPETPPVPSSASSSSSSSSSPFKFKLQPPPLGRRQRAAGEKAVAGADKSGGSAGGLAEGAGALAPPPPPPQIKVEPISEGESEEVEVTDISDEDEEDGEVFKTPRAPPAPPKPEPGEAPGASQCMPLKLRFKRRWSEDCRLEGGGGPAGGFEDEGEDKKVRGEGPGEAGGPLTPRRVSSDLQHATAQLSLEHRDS
Summary of the method: as §1

ETV3L = target: T7, ETV3L (Homo sapiens, UniProt Q6ZN32 1-361); settings: protein: recombinant; tags: N-terminal GST; dsDNA, one strand shown
T7 sequence: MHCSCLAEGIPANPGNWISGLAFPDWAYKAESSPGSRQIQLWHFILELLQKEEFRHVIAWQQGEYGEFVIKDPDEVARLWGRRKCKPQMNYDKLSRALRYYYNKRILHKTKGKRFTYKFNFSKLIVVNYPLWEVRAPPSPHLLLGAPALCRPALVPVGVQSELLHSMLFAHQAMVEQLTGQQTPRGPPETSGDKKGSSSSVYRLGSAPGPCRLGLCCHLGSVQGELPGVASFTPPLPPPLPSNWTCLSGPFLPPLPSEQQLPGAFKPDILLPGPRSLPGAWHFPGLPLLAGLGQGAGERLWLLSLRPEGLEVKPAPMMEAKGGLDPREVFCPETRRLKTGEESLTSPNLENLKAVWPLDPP
Summary of the method: as §1

ETS2 = target: T8, ETS2 (Homo sapiens, UniProt P15036 1-469); settings: protein: recombinant; tags: N-terminal GST; dsDNA, one strand shown
T8 sequence: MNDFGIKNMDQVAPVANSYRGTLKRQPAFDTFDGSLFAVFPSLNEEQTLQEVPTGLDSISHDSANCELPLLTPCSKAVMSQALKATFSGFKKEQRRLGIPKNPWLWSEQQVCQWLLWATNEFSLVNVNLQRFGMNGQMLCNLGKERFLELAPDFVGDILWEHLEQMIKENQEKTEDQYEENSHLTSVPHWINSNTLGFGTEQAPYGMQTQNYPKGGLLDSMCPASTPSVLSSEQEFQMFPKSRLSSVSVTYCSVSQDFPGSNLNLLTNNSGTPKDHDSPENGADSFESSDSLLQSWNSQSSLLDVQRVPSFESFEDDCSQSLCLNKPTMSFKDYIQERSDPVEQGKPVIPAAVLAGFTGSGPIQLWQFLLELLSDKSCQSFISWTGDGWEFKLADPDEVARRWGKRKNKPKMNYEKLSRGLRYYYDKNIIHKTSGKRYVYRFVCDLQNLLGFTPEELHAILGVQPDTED
Summary of the method: as §1

SPDEF = target: T9, SPDEF (Homo sapiens, UniProt O95238 1-335); settings: protein: recombinant; tags: N-terminal GST; dsDNA, one strand shown
T9 sequence: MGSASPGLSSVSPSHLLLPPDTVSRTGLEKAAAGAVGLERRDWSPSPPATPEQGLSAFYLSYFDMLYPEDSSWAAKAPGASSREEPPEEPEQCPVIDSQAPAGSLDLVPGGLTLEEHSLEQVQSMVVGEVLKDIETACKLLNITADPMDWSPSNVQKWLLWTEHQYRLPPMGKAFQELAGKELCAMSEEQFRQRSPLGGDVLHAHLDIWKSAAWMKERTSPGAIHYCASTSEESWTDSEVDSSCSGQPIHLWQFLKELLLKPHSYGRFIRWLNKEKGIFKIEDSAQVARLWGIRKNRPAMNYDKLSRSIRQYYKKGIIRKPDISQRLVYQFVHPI
Summary of the method: as §1

ETV7 = target: T10, ETV7 (Homo sapiens, UniProt Q9Y603 1-341); settings: protein: recombinant; tags: N-terminal GST; dsDNA, one strand shown
T10 sequence: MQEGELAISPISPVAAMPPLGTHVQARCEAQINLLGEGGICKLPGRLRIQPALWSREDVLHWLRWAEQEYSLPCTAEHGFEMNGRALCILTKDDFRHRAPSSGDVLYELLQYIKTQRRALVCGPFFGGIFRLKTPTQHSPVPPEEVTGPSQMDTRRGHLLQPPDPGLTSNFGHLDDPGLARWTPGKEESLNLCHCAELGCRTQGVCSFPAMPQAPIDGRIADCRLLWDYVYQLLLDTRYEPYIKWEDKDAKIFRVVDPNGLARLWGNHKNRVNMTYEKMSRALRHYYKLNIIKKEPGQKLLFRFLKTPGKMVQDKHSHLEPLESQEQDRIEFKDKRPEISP
Summary of the method: as §1

ELF5 = target: T11, ELF5 (Homo sapiens, UniProt Q9UKW6-2 1-255); settings: protein: recombinant; tags: N-terminal GST; dsDNA, one strand shown
T11 sequence: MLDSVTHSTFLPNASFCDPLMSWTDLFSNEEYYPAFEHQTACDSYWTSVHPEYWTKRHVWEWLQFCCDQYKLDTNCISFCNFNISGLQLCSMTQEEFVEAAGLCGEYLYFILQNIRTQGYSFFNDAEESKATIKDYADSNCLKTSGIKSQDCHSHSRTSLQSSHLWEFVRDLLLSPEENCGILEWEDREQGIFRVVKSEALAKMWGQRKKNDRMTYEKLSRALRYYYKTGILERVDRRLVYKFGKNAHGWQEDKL
Summary of the method: as §1

ETV3 = target: T12, ETV3 (Homo sapiens, UniProt P41162-2 1-143); settings: protein: recombinant; tags: N-terminal GST; dsDNA, one strand shown
T12 sequence: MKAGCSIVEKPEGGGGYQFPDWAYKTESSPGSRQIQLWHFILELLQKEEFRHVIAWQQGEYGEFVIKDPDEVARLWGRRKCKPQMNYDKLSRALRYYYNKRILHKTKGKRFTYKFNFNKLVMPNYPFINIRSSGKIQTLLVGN
Summary of the method: as §1

ETV6 = ETV6 (Homo sapiens, UniProt P41212 1-452); settings: protein: recombinant; tags: N-terminal GST; dsDNA, one strand shown
Chain of ETV6 (P41212 whole entry): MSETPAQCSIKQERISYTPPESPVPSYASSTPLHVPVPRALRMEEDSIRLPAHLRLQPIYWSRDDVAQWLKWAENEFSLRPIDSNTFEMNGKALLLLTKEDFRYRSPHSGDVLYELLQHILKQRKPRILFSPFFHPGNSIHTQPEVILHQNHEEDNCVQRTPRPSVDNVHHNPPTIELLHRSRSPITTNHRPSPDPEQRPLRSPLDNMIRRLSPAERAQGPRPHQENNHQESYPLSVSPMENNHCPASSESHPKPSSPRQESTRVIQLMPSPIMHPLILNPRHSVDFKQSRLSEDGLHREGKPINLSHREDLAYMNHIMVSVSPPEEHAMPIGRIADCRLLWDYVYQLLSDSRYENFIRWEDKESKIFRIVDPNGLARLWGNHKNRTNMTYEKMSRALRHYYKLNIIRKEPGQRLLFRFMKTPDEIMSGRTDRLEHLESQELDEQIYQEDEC
Summary of the method: as §1

CGCCCT
binding signal (FEV): 1.37 fold enrichment (6-mer frequency, TF over GST control) | binding signal (ETV5): 1.29 fold enrichment (6-mer frequency, TF over GST control) | binding signal (HSF1): 1.13 fold enrichment (6-mer frequency, TF over GST control) | binding signal (SPIC): 1.21 fold enrichment (6-mer frequency, TF over GST control) | binding signal (ELF4): 1.47 fold enrichment (6-mer frequency, TF over GST control) | binding signal (ELK4): 1.1 fold enrichment (6-mer frequency, TF over GST control) | binding signal (ETV2): 1.4 fold enrichment (6-mer frequency, TF over GST control) | binding signal (ELF3): 1.04 fold enrichment (6-mer frequency, TF over GST control) | binding signal (CRX): 1.11 fold enrichment (6-mer frequency, TF over GST control) | binding signal (ETV1): 1.37 fold enrichment (6-mer frequency, TF over GST control) | binding signal (ERF): 1.37 fold enrichment (6-mer frequency, TF over GST control) | binding signal (ETV3L): 1.34 fold enrichment (6-mer frequency, TF over GST control) | binding signal (ETS2): 1.38 fold enrichment (6-mer frequency, TF over GST control) | binding signal (SPDEF): 1.31 fold enrichment (6-mer frequency, TF over GST control) | binding signal (ETV7): 1.51 fold enrichment (6-mer frequency, TF over GST control) | binding signal (ELF5): 1.22 fold enrichment (6-mer frequency, TF over GST control) | binding signal (ETV3): 1.34 fold enrichment (6-mer frequency, TF over GST control) | binding signal (ETV6): 1.31 fold enrichment (6-mer frequency, TF over GST control)
